The subject of assay [1] is Plasmodium falciparum Sir2 (PF13_0152, Sir2A). Briefly: pfSir2 binders on small-molecule microarrays, primary screen, biochemical, small-molecule microarray, 635 nm fluorescence (AID 1098).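 Further: score merges spot fluorescence intensity with its signal-to-noise ratio.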 Particulars: small-molecule microarray binding, fluorescence 635 nm; higher = more signal.
Assay [2] is described as follows: small-molecule microarray binders of probe aDKK1, primary screen, biochemical, biotinylated probe, 635/667 nm fluorescence (AID 1099).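 Further: score merges 667nm spot fluorescence with signal to noise across triplicate slides.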 To be noted: higher = more signal.
Assay [3] is described as follows: small-molecule microarray binders of probe aCHRDL2, primary screen, biochemical, biotinylated probe, 635/667 nm fluorescence (AID 1100). Particulars: higher = more signal.
The nature of assay [4]: splicing luciferase reporter signal modulators, primary screen, spliceosome inhibition project, cell-based, HEK293, splice +/- reporter (AID 1101).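 Further: HEK293 cells carrying a splicing-competent luciferase reporter gene; test concentration not given here.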 Particulars: luminescence, 24 h, higher = more signal, called active from +8 up or from −8 down. (A reporter such as luciferase makes a cellular process visible.)
Assay [5] addresses Fibroblast growth factor 10 (Homo sapiens) (UniProt O15520). Briefly: FGF10 binders on small-molecule microarrays, primary screen, biochemical, small-molecule microarray, 635 nm fluorescence (AID 1102). Particulars: FGF10 binding, fluorescence 635 nm, higher = more signal.
Assay [6] deals with glycogen synthase kinase-3 (GSK3A per assay name; protocol says GSK3B). Put plainly: GSK3 binders on small-molecule microarrays, primary screen, biochemical, small-molecule microarray, 635 nm fluorescence, GSK3A (AID 1103). Further: the record names both GSK3A and GSK3B. Particulars: small-molecule microarray binding, fluorescence 635 nm; higher = more signal.
Assay [7] concerns the target Epidermal growth factor receptor (Homo sapiens) (UniProt P00533). Briefly: EGFR binders on small-molecule microarrays, primary screen, biochemical, small-molecule microarray, 635 nm fluorescence (AID 1104).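 Further: score merges 667 nm emission intensity with spot signal to noise over triplicate slides.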 Particulars: EGFR binding, higher = more signal.
The target of assay [8] is Follistatin-related protein 3 (Homo sapiens) (UniProt O95633). Put plainly: FSTL3 binders on small-molecule microarrays, primary screen, biochemical, small-molecule microarray, 635 nm fluorescence (AID 1105).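 Further: score merges emission near 667 nm and signal to noise per printed spot across three slides.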 To be noted: FSTL3 binding, higher = more signal.
The target in assay [9] is Dickkopf-related protein 1 (Homo sapiens) (UniProt O94907). Briefly: DKK1 binders on small-molecule microarrays, primary screen, biochemical, small-molecule microarray, 635 nm fluorescence scan (AID 1106).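 Further: score merges emission near 667 nm with signal to noise over three replicate slides.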 To be noted: DKK1 binding, higher = more signal.
For assay [10], the system named is Inhibin beta A chain (activin A). Briefly: INHBA (activin A) binders on microarrays, primary screen, biochemical, small-molecule microarray, 635 nm fluorescence scan (AID 1107).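 Further: mouse activin A protein probed at 4.33 µg/mL on printed slides; score merges bound-protein fluorescence near 667 nm with spot signal-to-noise.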 To be noted: small-molecule microarray binding, higher = more signal.
Assay [11] concerns Human papillomavirus type 1a protein E7 (residues 44-93). Briefly: HPV1a E7 fragment binders on microarrays, primary screen, biochemical, small-molecule microarray, residues 44-93, 635 nm fluorescence (AID 1108).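 Further: E7 fragment applied at 1 µg/mL in TBST for 1 h at 4 C; score combines spot fluorescence with its signal to noise ratio.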 To be noted: small-molecule microarray binding, fluorescence 635 nm; higher = more signal.
A short description of assay [12]: modulators of HCV replicon luciferase signal, primary screen, HCV replication inhibitor project, Huh7 cells, luciferase reporter (AID 1109).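 Further: huh7 hepatoma cells harbouring a luciferase neomycin HCV replicon reporter; luciferase luminescence as measure of HCV replicon replication; test concentration not given here.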 To be noted: 48 h, higher = more signal.
For assay [13], the target named is Left-right determination factor 2 (Homo sapiens) (UniProt O00292). Briefly: LEFTY2 binders on small-molecule microarrays, primary screen, biochemical, small-molecule microarray, 635 nm fluorescence scan (AID 1110). To be noted: LEFTY2 binding, higher = more signal.
Assay [14] addresses Calmodulin-1 (Homo sapiens) (UniProt P0DP23). Put plainly: CALM1 binders on microarrays, EGTA buffer, profiling panel, biochemical, small-molecule microarray, Cy5-labelled CALM1 (AID 1111).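 Further: labelled calmodulin applied in Tris saline Tween buffer holding calcium plus EGTA and DTT.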 Particulars: Cy5-CALM1 binding fluorescence, higher = more signal.
For assay [15] the target is unchanged. Briefly: calcium-bound CALM1 binders on microarrays, profiling panel, artefact control for SMM control-protein annotation, biochemical, small-molecule microarray, Cy5-labelled CALM1, plus calcium (AID 1112).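 Further: score merges spot fluorescence with signal to noise from triplicate slides.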 To be noted: Cy5-CALM1 binding fluorescence, higher = more signal.
The nature of assay [16]: small-molecule microarray binders of probe aWnt5a, primary screen, biochemical, biotinylated probe, 635/667 nm fluorescence (AID 1113).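 Further: score merges 667 nm fluorescence intensity with signal-to-noise per printed feature.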 Particulars: higher = more signal.
Assay [17] in a line: small-molecule microarray binders of probe aShh, primary screen, biochemical, biotinylated probe, 635/667 nm fluorescence (AID 1114).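 Further: probe is biotin-labelled aShh protein from a stem cell growth factor screen; measures binding of labelled protein to compounds printed on the slide; score merges feature fluorescence at 667 nm with signal-to-noise.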 Particulars: higher = more signal.
The nature of assay [18]: small-molecule microarray binders of probe aNog, primary screen, biochemical, biotinylated probe, 635/667 nm fluorescence (AID 1115).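 Further: probe is biotinylated aNog protein used at 0.15 µg/mL for 1 h at 4 C; z-score combines 667 nm fluorescence of each spot with its signal to noise.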 Particulars: higher = more signal.
In assay [19] the target is Torsin-1A-interacting protein 1 (Homo sapiens) (UniProt Q5JTV8). Briefly: LAP1 binders from COS7 cell lysate, primary screen, small-molecule microarray, 635/667 nm fluorescence (AID 1116). To be noted: COS7-hLAP1 lysate binding, 635 nm fluorescence, higher = more signal.
Assay [20] concerns the target Alpha-bungarotoxin (Bungarus multicinctus) (UniProt P60615). Briefly: alpha-bungarotoxin binders on microarray, profiling panel, artefact control for SMM control protein annotation, biochemical, small-molecule microarray, Alexa647 label, 635/667 nm fluorescence (AID 1117). To be noted: alpha-BTX-A647 binding fluorescence, higher = more signal.

Data on five compounds can be found in PubChem BioAssay.

The source made the active and inactive calls.

Sequence of Fibroblast growth factor 10 (Homo sapiens) (O15520 whole entry, looked up): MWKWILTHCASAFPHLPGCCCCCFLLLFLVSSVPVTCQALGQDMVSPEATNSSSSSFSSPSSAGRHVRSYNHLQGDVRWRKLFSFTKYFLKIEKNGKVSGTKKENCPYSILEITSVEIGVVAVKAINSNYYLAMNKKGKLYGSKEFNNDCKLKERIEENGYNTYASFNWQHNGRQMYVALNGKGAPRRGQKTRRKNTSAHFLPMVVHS
Sequence of Alpha-bungarotoxin (Bungarus multicinctus) (P60615 whole entry, looked up): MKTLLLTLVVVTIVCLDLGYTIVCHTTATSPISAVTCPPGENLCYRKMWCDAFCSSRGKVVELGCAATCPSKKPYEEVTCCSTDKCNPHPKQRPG
Sequence of Epidermal growth factor receptor (Homo sapiens) (P00533 whole entry, looked up): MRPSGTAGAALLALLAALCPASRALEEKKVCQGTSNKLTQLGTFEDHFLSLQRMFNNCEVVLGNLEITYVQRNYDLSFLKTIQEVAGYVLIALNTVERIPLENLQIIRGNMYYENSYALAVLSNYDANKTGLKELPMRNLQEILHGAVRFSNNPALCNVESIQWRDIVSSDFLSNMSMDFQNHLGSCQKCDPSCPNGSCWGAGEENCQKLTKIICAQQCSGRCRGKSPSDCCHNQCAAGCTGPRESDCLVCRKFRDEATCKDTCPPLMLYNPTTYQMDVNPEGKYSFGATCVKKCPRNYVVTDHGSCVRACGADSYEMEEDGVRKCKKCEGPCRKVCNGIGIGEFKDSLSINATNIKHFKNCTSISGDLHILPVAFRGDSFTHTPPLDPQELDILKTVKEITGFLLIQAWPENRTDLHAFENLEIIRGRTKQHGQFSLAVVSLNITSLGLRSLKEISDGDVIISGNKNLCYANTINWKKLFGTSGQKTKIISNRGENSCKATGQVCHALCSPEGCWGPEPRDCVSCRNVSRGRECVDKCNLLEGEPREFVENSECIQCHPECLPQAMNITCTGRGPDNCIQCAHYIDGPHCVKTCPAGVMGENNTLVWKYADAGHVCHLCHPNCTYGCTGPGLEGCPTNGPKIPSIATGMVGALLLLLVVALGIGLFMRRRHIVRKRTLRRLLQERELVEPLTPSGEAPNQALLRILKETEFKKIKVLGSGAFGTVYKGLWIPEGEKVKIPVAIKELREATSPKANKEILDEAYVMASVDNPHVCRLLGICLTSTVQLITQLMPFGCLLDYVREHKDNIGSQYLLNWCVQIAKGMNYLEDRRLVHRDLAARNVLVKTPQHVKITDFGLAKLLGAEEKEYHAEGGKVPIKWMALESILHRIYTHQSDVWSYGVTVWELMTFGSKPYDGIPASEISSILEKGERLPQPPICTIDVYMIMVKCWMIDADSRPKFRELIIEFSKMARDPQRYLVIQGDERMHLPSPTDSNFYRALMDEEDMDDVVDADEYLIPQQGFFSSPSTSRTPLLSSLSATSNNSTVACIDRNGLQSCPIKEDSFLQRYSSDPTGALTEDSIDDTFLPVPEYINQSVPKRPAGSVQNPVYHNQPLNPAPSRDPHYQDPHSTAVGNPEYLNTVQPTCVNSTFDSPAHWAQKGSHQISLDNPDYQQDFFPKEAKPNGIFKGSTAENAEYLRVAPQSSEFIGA
Sequence of Dickkopf-related protein 1 (Homo sapiens) (O94907 whole entry, looked up): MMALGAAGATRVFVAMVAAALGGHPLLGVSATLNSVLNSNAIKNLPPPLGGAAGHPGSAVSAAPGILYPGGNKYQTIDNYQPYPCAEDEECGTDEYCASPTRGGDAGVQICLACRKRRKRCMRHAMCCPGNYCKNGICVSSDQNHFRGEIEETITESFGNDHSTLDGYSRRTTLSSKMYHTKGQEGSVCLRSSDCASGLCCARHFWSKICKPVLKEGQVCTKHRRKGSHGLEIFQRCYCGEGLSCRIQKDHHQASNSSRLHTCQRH
Sequence of Torsin-1A-interacting protein 1 (Homo sapiens) (Q5JTV8 whole entry, looked up): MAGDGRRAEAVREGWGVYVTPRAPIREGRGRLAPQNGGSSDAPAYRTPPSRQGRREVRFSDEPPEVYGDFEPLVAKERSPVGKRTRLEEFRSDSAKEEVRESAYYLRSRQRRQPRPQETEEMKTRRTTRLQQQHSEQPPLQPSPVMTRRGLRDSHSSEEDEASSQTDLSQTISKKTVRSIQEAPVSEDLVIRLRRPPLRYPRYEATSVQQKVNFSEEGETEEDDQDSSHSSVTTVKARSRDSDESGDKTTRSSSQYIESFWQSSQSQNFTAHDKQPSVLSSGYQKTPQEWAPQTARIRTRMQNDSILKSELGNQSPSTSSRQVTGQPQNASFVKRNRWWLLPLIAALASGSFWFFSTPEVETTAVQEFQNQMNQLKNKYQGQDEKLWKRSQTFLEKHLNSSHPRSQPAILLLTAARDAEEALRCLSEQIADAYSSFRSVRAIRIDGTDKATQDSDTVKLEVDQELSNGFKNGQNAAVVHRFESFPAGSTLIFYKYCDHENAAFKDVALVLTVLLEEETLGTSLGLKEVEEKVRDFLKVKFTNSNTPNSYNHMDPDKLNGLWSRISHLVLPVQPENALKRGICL
Sequence of Follistatin-related protein 3 (Homo sapiens) (O95633 whole entry, looked up): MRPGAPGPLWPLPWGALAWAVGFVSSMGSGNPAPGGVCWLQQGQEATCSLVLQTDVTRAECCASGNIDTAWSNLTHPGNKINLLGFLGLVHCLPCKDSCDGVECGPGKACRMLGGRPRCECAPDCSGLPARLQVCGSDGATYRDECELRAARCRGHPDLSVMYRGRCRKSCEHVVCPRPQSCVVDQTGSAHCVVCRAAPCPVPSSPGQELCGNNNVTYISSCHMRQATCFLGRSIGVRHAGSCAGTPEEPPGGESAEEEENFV
Sequence of Left-right determination factor 2 (Homo sapiens) (O00292 whole entry, looked up): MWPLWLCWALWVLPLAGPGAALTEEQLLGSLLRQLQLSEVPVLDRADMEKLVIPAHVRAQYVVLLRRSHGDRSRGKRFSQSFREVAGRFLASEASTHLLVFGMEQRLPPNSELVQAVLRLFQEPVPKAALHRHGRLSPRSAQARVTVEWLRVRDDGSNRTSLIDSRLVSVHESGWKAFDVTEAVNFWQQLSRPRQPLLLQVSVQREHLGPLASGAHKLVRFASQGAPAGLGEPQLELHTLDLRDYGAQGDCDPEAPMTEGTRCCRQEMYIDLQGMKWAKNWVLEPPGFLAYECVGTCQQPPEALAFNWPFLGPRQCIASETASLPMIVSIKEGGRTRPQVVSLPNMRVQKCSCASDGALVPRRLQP

`O=C(OCCF)C1=CCC(c2cccc(Cl)c2)O1` (stereo not given): the composite z-score is -0.229 in assay [1]; -0.0052 in [2]; -0.325 in assay [3]; 0.0899 in assay [5]; 0.644 in [6]; 0.119 in assay [7]. Moreover, the composite z-score in assay [8] is 0.151; in assay [9], -0.183; in assay [10], 0.44; in [11], 0.628; in assay [13] it was 0.15; in assay [14], 0.0307. The composite z-score was 0.164 in [15]; -0.169 in assay [16]; -0.0769 in [17]; -0.0784 in assay [18]; 1.53 in assay [19]; 0.775 in [20]. The values for the z-score in assay [4] and in [12] were -0.824 (inactive) and -0.0162, respectively.

Take `Cc1ccc(S[C@]2(C(=O)NCC(C)C)CC(=O)N(Cc3ccccc3Cl)[C@@H]2c2ccc(CO)cc2)cc1`: the composite z-score in assay [1] is -0.248; in assay [2], 0.254; in assay [3] it was 0.94; in assay [5], -0.756; in assay [6] it was -1.15; in [7] it was -1. In addition, the composite z-score in assay [8] is -2.05; in [9], -1.77; in assay [10], -0.544; in assay [11], -0.411; in [13], -1.46; in assay [14], -0.476. Moreover, the composite z-score is -0.115 in assay [15]; -0.228 in assay [16]; -0.181 in assay [17]; -0.618 in assay [18]; -1.08 in [19]; 0.86 in assay [20]. Also, the z-score in assay [4] was 0.35 (inactive); in assay [12] it was -1.73.

`C=C[C@@H](COC(C)=O)N(Cc1ccccc1[N+](=O)[O-])S(=O)(=O)c1ccc(Br)cc1`: the composite z-score is 1.31 in assay [1]; 0.278 in assay [2]; -0.0205 in [3]; 0.863 in assay [5]; 1.16 in assay [6]; 1.2 in [7]. The composite z-score in [8] came out at 1.39; in assay [9], 1.82; in assay [10], 1.16; in [11], 1.08; in assay [13] it was 1.02; in assay [14], 0.198. In addition, the composite z-score in assay [15] was -0.0348; in [16], -0.0185; in assay [17] it was -0.0192; in [18] it was -0.56; in assay [19] it was 0.954; in [20], 0.864. Also, the z-score in [4] is -2.18 (inactive); in assay [12] it was -1.86.

For the compound `COC(=O)C(CC#Cc1ccc2c(c1)[C@]1(C(=O)N2)[C@H](c2ccc(OCCO)cc2)N2[C@H](c3ccccc3)[C@H](c3ccccc3)OC(=O)[C@H]2[C@@H]1C(=O)NC[C@H](O)c1ccccc1)C(=O)OC`, the composite z-score in assay [1] was 1.62; in assay [2] it was 0.392; in assay [3], 0.473; in [5], 0.826; in [6] it was 0.801; in assay [7], 0.0713. Moreover, the composite z-score was 0.617 in [8]; 0.271 in assay [9]; 0.39 in assay [10]; 1.17 in assay [11]; -0.0571 in assay [13]; 0.794 in assay [14]. In addition, the composite z-score is 0.524 in assay [15]; -0.0346 in [16]; 0.356 in assay [17]; 0.333 in assay [18]; -0.585 in [19]; 2.1 in assay [20]. Moreover, the z-score in assay [4] was 0.348 (inactive); in assay [12] it was -1.39.

With `O=C1N(CCS(=O)(=O)c2ccccc2)c2ccccc2C[C@@]12COC(c1ccc(OCCCO)cc1)=N2`, the composite z-score in assay [1] worked out at 1.51; in assay [2] it was 0.957; in [3], 1.12; in assay [5], 0.805; in assay [6] it was 1.32; in [7] it was 0.432. Further, the composite z-score in assay [8] was 1.32; in assay [9], 0.763; in [10], 1.18; in assay [11], 1.09; in [13] it was 0.428; in assay [14] it was 0.417. Moreover, the composite z-score in assay [15] is 0.445; in assay [16] it was 0.152; in assay [17] it was 0.0124; in assay [18], 0.69; in assay [19], 0.99; in assay [20] it was -0.103. Further, the z-score in assay [4] is -0.651 (inactive); in assay [12], -1.49.
